Tat transport: blocks Tat-dependent protein export in E. coli | E. coli MC4100 TorA-mCherry Tat export, fluorescence | inhibition, % at 10 µM | 340,000 compounds, 0.036% hits;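 active = mean replicate inhibition at least 50% and at least half of replicates individually reaching 50%; inconclusive = only one of the two criteria met; inactive = neither criterion met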;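 note: exported cargo escapes ClpAP degradation while cytoplasmic cargo is degraded and loses fluorescence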
phage Ecoli inh: E. coli growth loss with phage present. growth absorbance. inhibition, % at 11.9 µM. 360,000 compounds, 0.26% hits. AID 651602; in the data active = inhibition above about 11%
AddAB inh: less growth of phage-infected E. coli with AddAB. E. coli expressing H. pylori AddAB, absorbance growth. AID 435030. inhibition, % at 11.9 µM. 330,000 compounds, 0.29% hits; in the data active = inhibition above about 12%
E coli growth-1: counter-screen for AddAB inhibitors: E. coli growth inhibition; inhibition, % at 11.9 µM; 330,000 compounds, 0.27% hits; E. coli V3065 growth, OD600 absorbance, 18 h;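 active = inhibition above the campaign's mean inhibition across all tested compounds plus 3 SD, cut at about 9.9% in these data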;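 note: uninfected addAB+ strain grown without phage in ampicillin broth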
E coli growth-2: inhibitors of Escherichia coli growth; OD600, 23 h; stronger effect = lower value; OD600 absorbance (concentration not given with the values); 330,000 compounds, 0.21% hits;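 active = OD600 absorbance below the run mean of sample wells minus 3.6 SD, in any replicate, cut at about 0.56 in these data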
RecBCD conf: growth loss of phage-infected V66 E. coli, RecBCD confirmation screen; shares compounds with phage Ecoli inh; E. coli V66 + T4 2- phage, growth OD; inhibition, % at 11.9 µM; 890 compounds, 45% hits; AID 651982;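 active = mean inhibition over triplicates exceeding the hit threshold derived in the original primary screen, cut at about 11% in these data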
Ecoli viability: inhibits E. coli viability, flagging RecBCD hits as nonselective; shares compounds with phage Ecoli inh; absorbance (OD) growth; inhibition, % at 11.9 µM; 890 compounds, 29% hits; AID 651983; in the data active = inhibition above about 20%;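 note: E. coli strain V66 grown with compound alone and no phage infection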
AddAB phage OD: growth loss of phage-infected AddAB E. coli, RecBCD counter-screen | shares compounds with phage Ecoli inh | E. coli expressing H. pylori AddAB + T4 phage, OD growth; gene 2 mutant T4, recBCD-deleted host | inhibition, % at 11.9 µM | 890 compounds, 45% hits | AID 651984;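 active = mean inhibition above the solvent-only control wells' mean plus 3 SD, cut at about 22% in these data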;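 note: higher means less bacterial growth from phage killing when AddAB is blocked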
Numbers stand for hits; - = inactive; ? = inconclusive; . = not tested or not shown. Sampled rows, rich in hits. Any-hit rate of the full collection: about 0.5%.

SMILES | Tat transport | phage Ecoli inh | AddAB inh | E coli growth-1 | E coli growth-2 | RecBCD conf | Ecoli viability | AddAB phage OD
O=C(N/N=C/C(Br)=C/c1ccccc1)c1ccncc1 | - | - | - | - | . | . | . | .
Cc1cc(NC(=O)Cn2c(C)nc3ccccc3c2=O)ccc1Br | - | 13.4 | 20.0 | 18.7 | - | 12.1 | - | -
C=CCn1cc(C(=O)N2CCN(C)CC2)c(=O)c2cc(S(=O)(=O)N3CCCC3)ccc21 | - | 22 | - | - | - | - | - | -
O=C1NC(Cc2ccccc2)C(=O)N2C1C[C@]1([C@]34CC5C(=O)NC(Cc6ccccc6)C(=O)N5C3Nc3ccccc34)c3ccccc3NC21 (some centres not stated) | . | . | . | . | - | . | . | .
O=C(Nc1ccccn1)C(c1ccccc1)c1ccccc1 | . | 11.9 | . | . | . | - | - | -
CC(CCc1ccc2c(c1)OCO2)=NN=C(N)SC1CC(=O)N(c2ccccc2F)C1=O (configuration not stated) | . | . | . | . | - | . | . | .
O=C1c2ccccc2C(=O)c2c(O)c(O)cc(O)c21 | - | 12 | - | 15 | - | - | - | -
CC(=NNc1nc2ccc(Cl)cc2o1)c1ccccc1 | . | . | . | . | - | . | . | .
CCS(=O)(=O)NCCc1csc(-c2cccnc2)n1 | - | 97 | - | - | - | - | - | -
CCCCCCCCCCCCCCCC[n+]1ccc(/C=N/O)cc1 | - | - | - | - | . | . | . | .
CCSCCc1nnc(NC(=O)Nc2cccc(C(F)(F)F)c2)s1 | - | 11 | - | - | - | - | - | -
COc1ccc(CCNC(=O)CC(C)=NNC(=O)COc2ccc(C)cc2Br)cc1OC | . | . | . | . | - | . | . | .
CCOC(=O)c1ccc(NC(=O)c2nc[nH]c2C(=O)NC(CC(C)C)C(=O)OCc2ccccc2)cc1 (configuration not stated) | . | . | . | . | - | . | . | .
CC(CS)C(=O)N1CCCC1C(=O)O (configuration not stated) | . | . | . | . | - | . | . | .
COc1ccc2c(c1OC)C(=O)OC2C1c2c(cc3c(c2OC)OCO3)CCN1C (configuration not stated) | - | - | - | - | - | . | . | .
O=C(c1ccc(NC2=NC3CS(=O)(=O)CC3S2)cc1)N1CCN(Cc2ccccc2)CC1 (configuration not stated) | - | 13 | - | - | - | - | - | -
CC(=O)Nc1sc(NN=Cc2ccco2)nc1-c1cccs1 | . | . | . | . | - | . | . | .
O=S(=O)(Nc1cc(Sc2ncn[nH]2)c(O)c2ccccc12)c1ccccc1 | - | 11 | . | . | - | - | - | -
CC(C)N=c1scc(-c2cccs2)n1/N=C/c1ccc(O)c(O)c1O | - | 16 | - | - | . | - | - | -
c1ccc(-c2sc3ccccc3c2-c2ccc(OCCN3CCCCC3)cc2)cc1 | - | - | - | - | - | . | . | .
Oc1ccc(Cl)cc1Sc1cc(Cl)ccc1O | - | 12 | . | . | . | - | - | -
O=C(CN1CCOCC1)NN=Cc1ccc(-c2cccc(Cl)c2Cl)o1 | . | . | . | . | - | . | . | .
O=C1NC(Cc2ccccc2)C(=O)N1Cc1ccccc1 (configuration not stated) | - | - | . | . | - | . | . | .
COc1cc(C=NNC(=O)Cc2nnc(N)s2)cc(OC)c1OC | . | . | . | . | - | . | . | .
O=c1[nH]nc(-c2ccc([N+](=O)[O-])o2)c(=O)[nH]1 | - | 22 | . | . | 0.52 | 16 | - | 91
SMILES | Tat transport | phage Ecoli inh | AddAB inh | E coli growth-1 | E coli growth-2 | RecBCD conf | Ecoli viability | AddAB phage OD
CN(C)C(=O)N1CCC(C(=O)NCc2ccc(F)cc2)CC1 | - | 46 | - | - | - | - | - | -
COc1ccc2nc(C)cc(SCC(=O)NN=Cc3ccc(O)cc3O)c2c1 | . | . | . | . | - | . | . | .
O=C1C2C(C(=O)N1/N=C/c1ccc([N+](=O)[O-])o1)C1C=CC2C12CC2 (configuration not stated) | - | - | - | - | . | . | . | .
CCc1ccc2c(Cl)c(C(=O)NN=Cc3c[nH]c4ccccc34)sc2c1 | . | . | . | . | - | . | . | .
CCn1c(C)cc(C(=O)COC(=O)CNC(=O)c2ccco2)c1C | . | 11 | . | . | . | - | - | -
CN1CCN(c2ccc(-c3ccc4ccccc4n3)cc2)CC1 | - | - | . | . | - | . | . | .
CC(CC(=O)NCCCN1CCOCC1)=NNC(=O)COc1ccc(C)cc1 | . | . | . | . | - | . | . | .
Nc1nnnn1CC(=O)NN=Cc1cc([N+](=O)[O-])ccc1O | . | . | . | . | - | . | . | .
O=C(O)c1c[nH]c2c([N+](=O)[O-])cccc2c1=O | - | 11 | . | . | - | - | - | -
Oc1ccc(Cc2ccccc2)c2cccnc12 | . | 15 | . | . | - | - | - | -
O=C(Nc1ccccc1)Nc1cccc(C(F)(F)F)c1 | - | 11 | - | - | - | - | - | -
CCCCCC(=O)Nc1cccc(C2=NOC3(C2)CC(C(N)=O)N(C(=O)c2cc([N+](=O)[O-])cc([N+](=O)[O-])c2)C3)c1 (configuration not stated) | . | . | . | . | - | . | . | .
CC(=NNC(=O)c1ccccc1Cl)c1ccccn1 | . | . | . | . | - | . | . | .
NC(=S)N/N=C/c1ccccc1O | - | - | - | - | . | . | . | .
Cc1cc2cc(CCNC(=O)c3cccs3)c(=O)[nH]c2cc1C | - | 14 | - | - | - | - | - | -
COc1ccc(NC(=O)Nc2cccc3ccccc23)c(OC)c1 | - | - | - | - | - | . | . | .
O=C(/C=C/c1ccc(F)cc1)NC(=S)NNC(=O)c1cnccn1 | - | - | - | - | - | . | . | .
CNc1ncnc(Sc2nc(N)nc3nc[nH]c23)c1[N+](=O)[O-] | - | 62 | . | . | . | 55 | 65 | 79
Cc1ccc(S(=O)(=O)N(CC(=O)NN=Cc2ccco2)c2cc(Cl)cc(Cl)c2)cc1 | . | . | . | . | - | . | . | .
COc1ccc(C2CC(=O)C=C(c3cccc(CO)c3)C2)cc1OC (configuration not stated) | . | . | . | . | - | . | . | .
FC(F)Sc1ccc(NC(=S)NC2CCCCC2)cc1 | - | 12 | - | - | - | - | - | -
O=C(NNC(=O)c1cc(Cl)ccc1O)c1ccc(NS(=O)(=O)c2cccs2)cc1 | - | 11.1 | - | - | - | - | - | -
COC(=O)c1[nH]c(C)c(C(O)=C2C(=O)C(=O)N(CCN(C)C)C2c2cc(OC)ccc2OC)c1C (configuration not stated) | . | . | . | . | - | . | . | .
CC1CN(C(C)CO)C(=O)c2cc(NC(=O)C3CC3)ccc2OC1CN(C)C(=O)NC1CCCCC1 (configuration not stated) | . | . | . | . | - | . | . | .
Nc1nc(=O)n(C2CCC(CO)O2)cc1F (configuration not stated) | . | 11.3 | . | . | . | - | - | 31.0
SMILES | Tat transport | phage Ecoli inh | AddAB inh | E coli growth-1 | E coli growth-2 | RecBCD conf | Ecoli viability | AddAB phage OD
COc1ccccc1NC(=S)NN=C(C)c1ccccn1 | - | 17 | . | . | . | 14 | - | -
O=C(CSc1ccc(-c2ccccn2)nn1)Nc1cccc(F)c1 | - | 12.2 | - | 10.9 | - | - | - | -
COc1ccc(C=Cc2ccccc2)cc1C1C2C=CCC(C)C2C(=O)N1Cc1ccccc1 (configuration not stated) | . | . | . | . | - | . | . | .
CC(C)CCNC(=S)Nc1ccc(Br)cc1 | - | 11 | - | - | - | - | - | -
Nc1nc(N)nc(-c2ccc([N+](=O)[O-])o2)n1 | - | 103.0 | . | . | 0.506 | 63.9 | 88.8 | 98.4
O=S1(=O)CCOC2Cc3ccccc3C2N1Cc1cccc(F)c1 (configuration not stated) | . | . | . | . | - | . | . | .
